{"source": "PubChem BioAssay AID623911", "about": "(Vanderbilt High Throughput Screening Facility, 2012)", "note": "The whole screen tested about 2,100 compounds, of which about 770 (37%) were called active. Some of the results follow. A number with no mark means an inactive call.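 How the source made its calls: active means by-eye trace score of 1 for enhancers or -1 for inhibitors, so actives lie on both sides (some results past the limit were not filed as active); inactive means score 0, or 3 fluorescent, or 4 baseline rise.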", "data": [{"biological_target": "G protein-activated inward rectifier potassium channel 2 (Homo sapiens) + G protein-activated inward rectifier potassium channel 1 (Homo sapiens) (UniProt P48051+P48549)", "sequence (P48051 whole entry, looked up)": "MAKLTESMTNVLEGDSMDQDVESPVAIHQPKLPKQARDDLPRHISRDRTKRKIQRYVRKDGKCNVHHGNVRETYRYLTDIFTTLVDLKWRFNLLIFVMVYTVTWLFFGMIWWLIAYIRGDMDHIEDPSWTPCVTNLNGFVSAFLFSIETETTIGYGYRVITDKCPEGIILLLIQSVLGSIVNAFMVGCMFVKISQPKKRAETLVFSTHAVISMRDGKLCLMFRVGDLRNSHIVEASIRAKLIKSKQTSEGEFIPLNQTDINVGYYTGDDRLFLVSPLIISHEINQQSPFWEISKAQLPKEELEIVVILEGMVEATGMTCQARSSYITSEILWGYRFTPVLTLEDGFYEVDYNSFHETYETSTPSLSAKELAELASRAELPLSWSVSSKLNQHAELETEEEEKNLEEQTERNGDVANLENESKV", "sequence (P48549 whole entry, looked up)": "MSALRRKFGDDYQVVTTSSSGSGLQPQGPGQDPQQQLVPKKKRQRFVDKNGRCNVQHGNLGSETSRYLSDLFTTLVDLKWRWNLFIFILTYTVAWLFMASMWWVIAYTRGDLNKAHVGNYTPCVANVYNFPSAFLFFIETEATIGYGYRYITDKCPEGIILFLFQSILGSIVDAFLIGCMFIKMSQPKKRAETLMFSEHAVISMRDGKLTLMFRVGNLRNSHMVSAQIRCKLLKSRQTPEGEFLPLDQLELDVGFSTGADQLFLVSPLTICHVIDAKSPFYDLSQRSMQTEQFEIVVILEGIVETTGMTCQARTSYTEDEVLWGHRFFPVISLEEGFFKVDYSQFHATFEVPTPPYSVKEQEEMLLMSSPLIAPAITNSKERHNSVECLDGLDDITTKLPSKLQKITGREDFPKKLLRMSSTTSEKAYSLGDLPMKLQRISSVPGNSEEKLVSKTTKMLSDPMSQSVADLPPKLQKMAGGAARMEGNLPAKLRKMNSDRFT", "assay": "GIRK1/2 thallium flux modulators, retest, confirmation, cell-based, HEK293 rmGlu8/hGIRK1/2, FluoZin-2 (AID 623911)", "settings": "HEK293 rmGlu8/hGIRK1/2, thallium flux FluoZin-2; actives lie on both sides; glutamate co-added at its EC20 level", "values": [{"smiles": "Cn1c(SCC(=O)c2cc3ccccc3o2)nnc1-c1ccccc1", "manual score": 0}, {"smiles": "CCOC(=O)C1=C(C)Nc2nnnn2C1c1ccccc1Cl", "note": "(stereo not drawn)", "manual score": "-1 (active)"}, {"smiles": "CN=c1scc(-c2cccs2)n1/N=C/c1ccc(O)c(O)c1O", "manual score": 0}, {"smiles": "Cc1cc(NC(=O)Nc2ccccc2)n(-c2ccccc2)n1", "manual score": "1 (active)"}, {"smiles": "Cc1cccn2c(=O)c(/C=N/O)c(N3CCCC3)nc12", "manual score": 0}, {"smiles": "CCc1nnc(NC(=O)CSc2nnc(-c3c[nH]c4ccccc34)n2CC)s1", "manual score": 0}, {"smiles": "Cc1cc([N+](=O)[O-])ccc1NC(=S)NC(=O)Cc1ccccc1", "manual score": 0}, {"smiles": "O=C(Nc1nc(=O)c2ccccc2s1)c1ccccc1", "manual score": "1 (active)"}, {"smiles": "CCCCNc1c2c3c(cccc3n(C)c1=O)C(=O)c1ccccc1-2", "manual score": 3}, {"smiles": "Cc1cc(C)c(NC(=O)c2ccc(S(=O)(=O)N(C)C)cc2)c(C)n1", "manual score": 0}, {"smiles": "CCCc1cc(-c2n[nH]c(=S)n2CC(C)C)cs1", "manual score": 0}, {"smiles": "COc1ccc(CO/N=C/c2c(C)[nH]c(=O)[nH]c2=O)cc1", "manual score": 0}, {"smiles": "Cc1cc(N2CCOCC2)n2nc(C)c(-c3ccccc3)c2n1", "manual score": 0}, {"smiles": "N#C/C(=C/C=C/c1ccccc1)C(=O)Nc1ccccc1", "manual score": 0}, {"smiles": "O=C(NCCCn1ccnc1)Nc1ccc(Cl)c(Cl)c1", "manual score": 0}, {"smiles": "COCCNC(=O)CCCCCn1c(=S)[nH]c2ccccc2c1=O", "manual score": 0}, {"smiles": "Cc1cc2nc(CCN(C(=S)NCC(C)C)C3CCCC3)[nH]c2cc1C", "manual score": 0}, {"smiles": "O=C(NC(=S)NCCc1ccccc1)c1ccco1", "manual score": "1 (active)"}, {"smiles": "Cc1ccc(NC(=S)N/N=C/c2c(Cl)cccc2Cl)c(C)c1", "manual score": 0}, {"smiles": "COc1cc(/C=C2\\SC(=S)NC2=O)ccc1OS(=O)(=O)c1ccccc1", "manual score": "1 (active)"}, {"smiles": "CCCc1ccc(C(=O)N2CCN(c3ccccc3OCC)CC2)cc1", "manual score": "-1 (active)"}, {"smiles": "CSC1=N/C(=C\\c2ccc(Br)o2)C(=O)S1", "manual score": 0}, {"smiles": "CCc1cc(C(=O)NNC(=S)Nc2cccc(C)c2)cs1", "manual score": "1 (active)"}, {"smiles": "COc1cc(C(=S)N2CCCC2)cc(OC)c1OS(=O)(=O)c1ccc(NC(C)=O)cc1", "manual score": 0}, {"smiles": "COc1ccc(-c2nn(-c3ccccc3)cc2/C=N/n2cnnc2)cc1OC", "manual score": 0}, {"smiles": "CCCn1c(NCc2ccc(N(C)C)cc2)nc2ccccc21", "manual score": "-1 (active)"}, {"smiles": "CCOC(=O)C1=C(NC(=S)NC(=O)c2ccccc2)c2ccccc2CC1C(C)C", "note": "(stereo not drawn)", "manual score": 0}, {"smiles": "Clc1cccc(CSc2nc3ccncc3[nH]2)c1", "manual score": "1 (active)"}, {"smiles": "CCN(CC)c1ccc(/C=C2/C(=O)c3ccc(C(=O)O)cc3C2=O)cc1", "manual score": 3}, {"smiles": "O=C1CC(C(F)(F)C(F)(F)C(F)(F)F)=Nc2ccccc2N1", "manual score": 0}, {"smiles": "C/C(=N/NC(=O)c1cc(Cl)ccc1O)C12CC3CC(CC(C3)C1)C2", "manual score": 0}, {"smiles": "O=C(Nc1nnc(-c2ccc(Cl)cc2)o1)c1cccc(N2C(=O)CCC2=O)c1", "manual score": "-1 (active)"}, {"smiles": "CCc1ccc2c(c1)c(N=NC1=NC(=O)CS1)c(O)n2C", "manual score": "1 (active)"}, {"smiles": "Cc1cc(NC(=O)CSc2nc3ccsc3c(=O)n2NC(=O)c2ccccc2)no1", "manual score": 0}, {"smiles": "O=C(N/C(=N\\O)c1ccccc1)Nc1ccc(Cl)cc1", "manual score": 0}, {"smiles": "CCc1cc(-c2n[nH]c(=S)n2C(C)c2ccccc2)cs1", "note": "(stereo not drawn)", "manual score": -0.5}, {"smiles": "CC(=O)Oc1ccc(N(C(C)=O)S(=O)(=O)c2cccs2)c2ccccc12", "manual score": 0}, {"smiles": "CC(C)(C)NC(=O)C(c1ccncc1)N(C(=O)c1csnn1)c1ccccc1", "note": "(stereo not drawn)", "manual score": 0}, {"smiles": "C=CCNC(=S)Nc1sc2c(c1C(=O)OCC)CC(C(C)C)OC2", "note": "(stereo not drawn)", "manual score": "1 (active)"}, {"smiles": "CCOC(=O)N1CCN(C(=O)CSc2ncnc3ccccc23)CC1", "manual score": 0}, {"smiles": "CCOC(=O)c1c(CNCCN(CC)CC)n(C)c2cc(Br)c(OC)cc12", "manual score": "-1 (active)"}, {"smiles": "Cc1ccccc1NC(=S)NC(=O)c1cncc(Br)c1", "manual score": "1 (active)"}, {"smiles": "Cc1ccc(OCC(O)Cn2c(=N)n(Cc3ccccc3)c3ccccc32)cc1", "note": "(stereo not drawn)", "manual score": "-1 (active)"}, {"smiles": "N#CC1(Cc2ccc([N+](=O)[O-])cc2)c2ccccc2C=CN1C(=O)c1ccccc1", "note": "(stereo not drawn)", "manual score": 0}, {"smiles": "Cc1cnc(NC(=O)CSc2nc3ccccc3c(=O)[nH]2)s1", "manual score": 0}, {"smiles": "Clc1ccc(/C=N/Nc2nc(Cl)nc3ccccc23)cc1", "manual score": 0}, {"smiles": "Cc1ccc(-c2cc(-c3cccs3)[nH]n2)c(O)c1", "manual score": 0}, {"smiles": "NS(=O)(=O)c1ccc(NC(=O)C2COc3ccccc3O2)cc1", "note": "(stereo not drawn)", "manual score": 0}, {"smiles": "CC(C)Oc1cccc(C(=O)NC(=S)Nc2ccccc2)c1", "manual score": 0}, {"smiles": "CC(C)n1c(=S)[nH]c2ccccc2c1=O", "manual score": "1 (active)"}, {"smiles": "O=C(/C=C/c1cccs1)NC(=S)NNC(=O)Cc1cccs1", "manual score": 0}, {"smiles": "COc1ccccc1NC(=O)c1cc(C(=O)Nc2ccccc2OC)cc(N2C(=O)CCC2=O)c1", "manual score": 0}, {"smiles": "CN(C)CCNC(=O)c1cc2c(s1)-c1ccccc1OC2", "manual score": 0}, {"smiles": "Cc1ccc(C)c(N2CCN(C(=O)CCCOc3cc(=O)n(C)c4ccccc34)CC2)c1", "manual score": 0}, {"smiles": "CC(C)C(=O)OCC(=O)Nc1ccc(N=Nc2ccccc2)cc1", "manual score": 0}, {"smiles": "CCC(Sc1ccc2nnc(-c3ccc(F)cc3)n2n1)C(=O)OC", "note": "(stereo not drawn)", "manual score": 0}, {"smiles": "C=C(C)CNC(=S)Nc1nc2c(cc1C(=O)OCC)CCCC2", "manual score": "1 (active)"}, {"smiles": "Cc1cc(=O)n2[nH]c(C)c(-c3ccccc3)c2n1", "manual score": 0.5}, {"smiles": "COc1ccc(OCC(=O)NC(=S)Nc2ccc(N3CCOCC3)c(Cl)c2)cc1", "manual score": 0}, {"smiles": "CCCC(=O)NC(c1cccs1)c1cc([N+](=O)[O-])c2cccnc2c1O", "note": "(stereo not drawn)", "manual score": 0}, {"smiles": "O=C1/C(=C\\c2ccccn2)SC(=S)N1Nc1ncc(C(F)(F)F)cc1Cl", "manual score": 0}, {"smiles": "Cc1ccc(NC(=O)CSc2nnc(CCNC(=O)OC(C)(C)C)o2)c(C)c1", "manual score": 0}, {"smiles": "CCN(CC)CCN1C(=O)c2oc3ccccc3c(=O)c2C1c1ccc(F)cc1", "note": "(stereo not drawn)", "manual score": 0}, {"smiles": "COc1ccccc1/C=C/C(=O)NC(=S)N(C)C1CCCCC1", "manual score": "1 (active)"}, {"smiles": "COc1ccc(CN(CCC#N)C(=S)NC(=O)c2ccccc2)cc1", "manual score": "1 (active)"}, {"smiles": "CCN(CC)C(=S)NC(=O)c1ccc(Cl)cc1Cl", "manual score": "1 (active)"}, {"smiles": "O=C(NC(=S)Nc1ccccn1)c1ccco1", "manual score": "1 (active)"}, {"smiles": "O=C(NC(=S)NCC1COc2ccccc2O1)c1ccccc1", "note": "(stereo not drawn)", "manual score": 0}, {"smiles": "Cc1nc(SC2CCOC2=O)c2c(C)c(C)sc2n1", "note": "(stereo not drawn)", "manual score": "1 (active)"}, {"smiles": "O=C(Cc1cccs1)Nc1cccnc1", "manual score": 0}, {"smiles": "O=C(Nc1nc(=O)c2ccccc2s1)c1ccc(F)cc1", "manual score": "1 (active)"}, {"smiles": "CC(=C/c1ccccc1)/C=N/n1c(-c2ccco2)n[nH]c1=S", "manual score": 0}, {"smiles": "CN1C=CC2=C(C#N)C(N)C(C#N)(C#N)C(c3ccccc3)C2C1", "note": "(stereo not drawn)", "manual score": 3}, {"smiles": "CC(C)c1ccc(-n2cccc2/C=C2/C(=N)N3C=CSC3=NC2=O)cc1", "manual score": 0}, {"smiles": "CC(=O)Nc1ccc(Oc2ncccn2)cc1", "manual score": 0}, {"smiles": "COc1ccc(NC(=O)COC(=O)CC23CC4CC(CC(C4)C2)C3)c([N+](=O)[O-])c1", "manual score": 0}, {"smiles": "O=C(CCS(=O)NCc1ccccc1)NCc1ccccc1", "note": "(stereo not drawn)", "manual score": 0}, {"smiles": "CCC(C)n1c(=S)[nH]c2c(sc3ccc([N+](=O)[O-])cc32)c1=O", "note": "(stereo not drawn)", "manual score": "1 (active)"}, {"smiles": "NC(=O)COc1ccc(C2c3c(oc4ccccc4c3=O)C(=O)N2CC2CCCO2)cc1", "note": "(stereo not drawn)", "manual score": 0}, {"smiles": "CC(C)(C)CC(=O)Nc1ccc(C(N)=O)cc1", "manual score": 0}, {"smiles": "CC(=O)Nc1ccc(C(=O)CSc2nc3ccc(C)cc3[nH]2)cc1", "manual score": 0}, {"smiles": "CN1CCN(C(=O)Nc2cccc3ccccc23)CC1", "manual score": 0}, {"smiles": "O=C(CSc1nc(CCC2CCCC2)nc2ccccc12)NCc1ccc2c(c1)OCO2", "manual score": "1 (active)"}, {"smiles": "CCNc1nnc(-c2ccc(C)cc2)o1", "manual score": -0.5}, {"smiles": "COc1ccc(-c2nc(C#N)c(NCCCN(C)C)o2)cc1OC", "manual score": 0}, {"smiles": "O=C(NC(=S)Nc1ccccc1)c1cc(-c2ccccc2)nc2ccccc12", "manual score": 0}, {"smiles": "CCN(c1ccc2c(c1)OCO2)S(=O)(=O)c1cc(Br)cc2c1N(C(=O)C1CC1)CC2", "manual score": "-1 (active)"}, {"smiles": "CNC(=S)N/N=C(\\C)c1ccc(C)c(C)c1", "manual score": 0}, {"smiles": "O=c1[nH]c(CS(=O)(=O)c2ccccc2)nc2ccccc12", "manual score": 0}, {"smiles": "CCN(CC)CC(O)COc1ccccc1C(=O)CCc1ccccc1", "note": "(stereo not drawn)", "manual score": "-1 (active)"}, {"smiles": "CN1/C(=C\\C=C2/C(=O)Oc3ccccc3C2=O)C(C)(C)c2ccccc21", "manual score": 3}, {"smiles": "CC(Nc1nc(N2CCCCC2)nc2ccccc12)c1ccccc1", "note": "(stereo not drawn)", "manual score": "-1 (active)"}, {"smiles": "FC(F)(F)c1cccc(N2CCN(C(=S)NC3CCCCC3)CC2)c1", "manual score": 0}, {"smiles": "C/C(=N/NC(=O)c1ccncc1)c1cc2ccc(O)cc2oc1=O", "manual score": 0}, {"smiles": "CC(c1ccc(F)cc1)n1c(-c2ccc3ccccc3n2)n[nH]c1=S", "note": "(stereo not drawn)", "manual score": 0.5}, {"smiles": "CCN(CC)CCCN1C(=O)c2oc3ccccc3c(=O)c2C1c1cccs1", "note": "(stereo not drawn)", "manual score": "1 (active)"}, {"smiles": "CCOC(=O)CN1NC2(CCC(C(C)(C)C)CC2)NC1=S", "note": "(stereo not drawn)", "manual score": 0}, {"smiles": "Cc1ccc(C)c(OCC(O)CN2C(C)CCCC2C)c1", "note": "(stereo not drawn)", "manual score": "-1 (active)"}, {"smiles": "Fc1cccc2sc(Nc3nnc(-c4ccccc4)o3)nc12", "manual score": "1 (active)"}, {"smiles": "COC(=O)c1ccc(NC(=S)NC(=O)c2c(Cl)cnn2C)cc1", "manual score": "1 (active)"}, {"smiles": "Cc1ccc(-c2nnc(SCC(=O)Nc3cccc(C(=O)N4CCOCC4)c3)n2C)cc1", "manual score": -0.5}, {"smiles": "COC(=O)c1onc(C(=O)c2ccccc2)c1C(=O)OC", "manual score": "-1 (active)"}, {"smiles": "CCN(CC)S(=O)(=O)c1cccc(S(=O)(=O)c2cccc(S(=O)(=O)N(CC)CC)c2)c1", "manual score": "-1 (active)"}, {"smiles": "CCn1nc(C(=O)OCC(=O)c2c[nH]c3ccccc23)c2ccccc2c1=O", "manual score": 0}, {"smiles": "FC(F)(F)c1ccc2nnc(-c3c(Cl)cccc3Cl)n2c1", "manual score": 0}, {"smiles": "CC1CCN(c2ccc(NC(=S)NC(=O)c3ccco3)cc2)CC1", "manual score": 0}, {"smiles": "Cc1cccc(N2C(N)=NC(N)=NC23CCCCC3)c1", "manual score": 0}, {"smiles": "Cc1noc(C)c1CSc1nc2ccccc2c(=O)n1-c1ccc(F)cc1F", "manual score": 0}]}]}
